# Source: PubChem BioAssay (EPA / NIEHS)
# Inconclusive results are not listed. Activity calls are given as the source filed them. How the source made its calls, unless noted: active means hit-call score of the fitted dose curve at least 0.9, where 1 is the maximum; inactive means score below 0.9.
# How the values were obtained:
# [1] = molecular target: Myc proto-oncogene protein (Homo sapiens) (UniProt P01106); test: ATG_Myc_CIS: Attagene CIS-FACTORIAL HepG2 Assay for human Myelocytomatosis (Myc) Proto-Oncogene Transcription Factor (AID 2282990); details: HepG2, Attagene cis-reporter transcription factor activity; actives raise or lower the signal
# Myc proto-oncogene protein (Homo sapiens), sequence (P01106 whole entry, looked up): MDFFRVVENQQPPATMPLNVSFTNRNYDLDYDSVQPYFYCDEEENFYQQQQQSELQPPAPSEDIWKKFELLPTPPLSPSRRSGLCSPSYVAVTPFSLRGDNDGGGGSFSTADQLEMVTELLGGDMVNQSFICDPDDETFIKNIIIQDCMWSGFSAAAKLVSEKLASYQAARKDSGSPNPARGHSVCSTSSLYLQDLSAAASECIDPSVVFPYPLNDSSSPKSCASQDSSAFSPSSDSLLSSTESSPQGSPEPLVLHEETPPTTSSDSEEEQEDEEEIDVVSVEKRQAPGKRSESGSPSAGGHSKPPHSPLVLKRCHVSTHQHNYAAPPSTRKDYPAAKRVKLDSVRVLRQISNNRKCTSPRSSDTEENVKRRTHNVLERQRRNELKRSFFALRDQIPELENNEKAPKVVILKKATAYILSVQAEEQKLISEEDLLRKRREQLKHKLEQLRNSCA
# In short: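 HepG2, transient MRTU transfection (cis promoters, endogenous TFs); 24 h dosing; TriZol RNA → oligo(dT) RT → PCR → 6-FAM primer extension → HpaI cut → CE. Bidirectional fit vs DMSO.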
# [2] = ATG_NF_kB_CIS: Attagene CIS-FACTORIAL HepG2 Assay for human Nuclear Factor Kappa B (NF-kB) (AID 2282991); details: HepG2 Attagene cis-factorial NF-kB reporter mRNA; actives raise or lower the signal
# In short: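 Transient MRTU transfection of human HepG2 liver cells → 24 h chemical exposure → total RNA, oligo(dT) RT → PCR, 6-FAM primer extension, HpaI digest 2 h 37 C → CE fragment analysis. Bidirectional fitting, DMSO negative control.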
# [3] = ATG_NRF2_ARE_CIS: Attagene CIS-FACTORIAL HepG2 Assay for human Nuclear Factor Erythroid 2 Related Factor 2 (NFR2) response to Antioxidant Response Elements (ARE) (AID 2282992); details: HepG2 Attagene ARE/NRF2 reporter, transcription factor activity; actives raise or lower the signal;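 on AC50: reporter mRNA level measured by RT-PCR and capillary electrophoresis fluorescence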
# In short: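 HepG2 cells transiently transfected with multiplexed cis-regulated reporter transcription units measure endogenous transcription factor activity. Reporter mRNA at 24 h is quantified by RT-PCR, fluorescent labelling and capillary electrophoresis, with bidirectional fitting relative to DMSO.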
# [4] = ATG_Oct_MLP_CIS: Attagene CIS-FACTORIAL HepG2 Assay for human Octamer-Binding Transcription Factor (Oct) (AID 2282993); details: HepG2 Attagene cis-factorial Oct reporter, mRNA; actives raise or lower the signal
# In short: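 After 24 h compound exposure, transfected HepG2 cells were lysed for total RNA; reporter-specific cDNA was PCR-amplified, fluorescently labelled and sized by capillary electrophoresis. Bidirectional curve fitting used DMSO as baseline.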
# [5] = molecular target: Cellular tumor antigen p53 (Homo sapiens) (UniProt P04637); test: ATG_p53_CIS: Attagene CIS-FACTORIAL HepG2 Assay for human p53 Transcription Factor (AID 2282994); details: HepG2 p53 cis-element reporter, Attagene mRNA; actives raise or lower the signal
# Cellular tumor antigen p53 (Homo sapiens), sequence (P04637 whole entry, looked up): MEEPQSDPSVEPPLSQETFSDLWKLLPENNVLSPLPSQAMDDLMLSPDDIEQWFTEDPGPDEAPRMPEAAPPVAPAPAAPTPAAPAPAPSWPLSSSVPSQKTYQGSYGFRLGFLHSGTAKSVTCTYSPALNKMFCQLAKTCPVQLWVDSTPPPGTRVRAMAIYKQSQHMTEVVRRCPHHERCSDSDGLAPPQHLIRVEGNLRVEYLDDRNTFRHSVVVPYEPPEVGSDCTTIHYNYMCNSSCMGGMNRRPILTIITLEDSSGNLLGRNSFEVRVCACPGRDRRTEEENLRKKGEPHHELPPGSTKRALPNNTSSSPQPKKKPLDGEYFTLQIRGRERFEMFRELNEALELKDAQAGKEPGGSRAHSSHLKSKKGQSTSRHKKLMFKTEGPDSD
# In short: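 HepG2 cells transiently transfected with multiplexed cis-regulated reporter transcription units read endogenous TF activity. After 24 h compound exposure, reporter mRNA was quantified by RT-PCR, fluorescent labelling, HpaI digestion and capillary electrophoresis; bidirectional fits versus DMSO baseline.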
# [6] = molecular target: human Peroxisome Proliferator-activated Receptor alpha (PPARa), PPARA (gene 5465) (UniProt Q07869); test: ATG_PPARa_TRANS: Attagene TRANS-FACTORIAL HepG2 Assay for human Peroxisome Proliferator-activated Receptor alpha (PPARa) (AID 2283001; active means hit-call score of the fitted dose curve at least 0.9, where 1 is the maximum;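 on AC50: potency for gain of reporter signal over DMSO so agonist or activator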)
# human Peroxisome Proliferator-activated Receptor alpha (PPARa), PPARA (gene 5465), sequence (Q07869 whole entry, looked up, the tested form may be a part): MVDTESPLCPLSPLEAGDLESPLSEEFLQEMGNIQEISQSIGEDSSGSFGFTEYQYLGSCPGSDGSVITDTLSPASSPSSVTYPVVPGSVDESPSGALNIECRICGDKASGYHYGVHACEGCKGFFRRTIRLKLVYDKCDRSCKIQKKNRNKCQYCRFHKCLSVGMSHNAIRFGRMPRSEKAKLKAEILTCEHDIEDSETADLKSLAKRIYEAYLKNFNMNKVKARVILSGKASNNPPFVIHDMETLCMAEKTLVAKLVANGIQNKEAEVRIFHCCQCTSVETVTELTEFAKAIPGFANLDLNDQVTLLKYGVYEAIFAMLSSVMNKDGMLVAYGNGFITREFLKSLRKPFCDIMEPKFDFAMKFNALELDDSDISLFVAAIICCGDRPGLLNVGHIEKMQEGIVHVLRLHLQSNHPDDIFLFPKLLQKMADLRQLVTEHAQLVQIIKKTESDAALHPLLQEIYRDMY
# In short: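 Read-out is fluorescence of reporter cDNA fragments resolved by capillary electrophoresis after RT-PCR. Human HepG2 liver cells carried transfected PPARa-Gal4 chimera and GAL4-UAS reporter units, treated 24 h; activity scored as increase over DMSO.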
# [7] = molecular target: human Retinoic Acid Receptor beta (RARb), RARB (gene 5915) (UniProt P10826); test: ATG_RARb_TRANS: Attagene TRANS-FACTORIAL HepG2 Assay for human Retinoic Acid Receptor beta (AID 2283004; active means hit-call score of the fitted dose curve at least 0.9, where 1 is the maximum)
# human Retinoic Acid Receptor beta (RARb), RARB (gene 5915), sequence (P10826 whole entry, looked up, the tested form may be a part): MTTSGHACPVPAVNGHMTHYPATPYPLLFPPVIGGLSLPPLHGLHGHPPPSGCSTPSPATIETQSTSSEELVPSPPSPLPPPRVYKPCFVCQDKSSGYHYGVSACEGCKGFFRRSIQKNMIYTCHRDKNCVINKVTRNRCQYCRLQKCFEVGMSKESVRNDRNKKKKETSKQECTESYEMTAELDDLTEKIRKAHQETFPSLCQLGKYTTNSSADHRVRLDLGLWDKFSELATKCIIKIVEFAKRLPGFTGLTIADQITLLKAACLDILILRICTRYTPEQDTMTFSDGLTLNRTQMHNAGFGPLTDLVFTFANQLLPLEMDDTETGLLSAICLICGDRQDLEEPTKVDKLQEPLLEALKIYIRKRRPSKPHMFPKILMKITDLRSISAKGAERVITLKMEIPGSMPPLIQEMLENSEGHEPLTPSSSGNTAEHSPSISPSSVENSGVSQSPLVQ
# In short: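 Fluorescent capillary-electrophoresis detection of GAL4-UAS reporter mRNA defines the endpoint, with induction over DMSO-treated wells scored as activity. Transiently transfected human hepatoma HepG2 cells expressing exogenous NR–Gal4 proteins are exposed to test chemicals for 24 h.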
# [8] = molecular target: Retinoic acid receptor alpha (Homo sapiens) (UniProt P10276); test: ATG_RARa_TRANS: Attagene TRANS-FACTORIAL HepG2 Assay for human Retinoic Acid Receptor alpha (RARa) (AID 2283005; active means hit-call score of the fitted dose curve at least 0.9, where 1 is the maximum)
# Retinoic acid receptor alpha (Homo sapiens), sequence (P10276 whole entry, looked up, the tested form may be a part): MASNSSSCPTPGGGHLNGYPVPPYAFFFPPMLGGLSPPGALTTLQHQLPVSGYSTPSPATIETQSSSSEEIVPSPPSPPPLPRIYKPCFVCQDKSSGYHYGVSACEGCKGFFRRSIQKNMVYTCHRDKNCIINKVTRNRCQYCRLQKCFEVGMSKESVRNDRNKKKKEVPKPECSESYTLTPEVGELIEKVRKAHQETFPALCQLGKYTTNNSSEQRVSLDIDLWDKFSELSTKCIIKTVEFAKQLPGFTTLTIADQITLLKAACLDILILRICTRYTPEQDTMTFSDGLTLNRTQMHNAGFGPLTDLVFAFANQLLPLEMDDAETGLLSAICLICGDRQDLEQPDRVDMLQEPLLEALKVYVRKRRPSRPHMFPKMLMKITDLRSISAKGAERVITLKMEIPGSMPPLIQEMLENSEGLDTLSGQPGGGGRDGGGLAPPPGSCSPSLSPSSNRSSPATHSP
# In short: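 Reporter transcripts, measured by RT-PCR with fluorescent labeling and capillary electrophoresis after 24 h dosing, reflect activity of an exogenous human RARa–GAL4 fusion in transiently transfected HepG2. Fitted for increase relative to DMSO.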
# [9] = molecular target: Peroxisome proliferator-activated receptor gamma (Homo sapiens) (UniProt P37231); test: ATG_PPARg_TRANS: Attagene TRANS-FACTORIAL HepG2 Assay for human Peroxisome Proliferator-activated Receptor-gamma (PPARg) (AID 2283007; active means hit-call score of the fitted dose curve at least 0.9, where 1 is the maximum)
# Peroxisome proliferator-activated receptor gamma (Homo sapiens), sequence (P37231 whole entry, looked up, the tested form may be a part): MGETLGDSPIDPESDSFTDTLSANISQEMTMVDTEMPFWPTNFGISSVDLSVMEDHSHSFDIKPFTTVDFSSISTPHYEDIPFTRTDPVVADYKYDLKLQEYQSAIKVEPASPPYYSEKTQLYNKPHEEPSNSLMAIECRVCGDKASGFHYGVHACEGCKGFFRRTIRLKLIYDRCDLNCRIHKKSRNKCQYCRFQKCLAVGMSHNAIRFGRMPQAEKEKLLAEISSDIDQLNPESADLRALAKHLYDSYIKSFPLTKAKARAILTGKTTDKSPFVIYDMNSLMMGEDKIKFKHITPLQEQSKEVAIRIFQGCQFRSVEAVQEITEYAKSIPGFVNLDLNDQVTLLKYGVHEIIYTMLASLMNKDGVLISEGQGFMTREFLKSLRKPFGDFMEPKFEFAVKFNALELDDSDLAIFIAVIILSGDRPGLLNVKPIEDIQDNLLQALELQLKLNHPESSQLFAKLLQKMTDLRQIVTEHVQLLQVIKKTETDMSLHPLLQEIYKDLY
# In short: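 Transient transfection of HepG2 with GAL4-UAS-driven reporter units; chemical dosing 24 h; total RNA → oligo(dT) RT → PCR with reporter primers → 6-FAM primer extension → HpaI digest 2 h 37 C → capillary electrophoresis. Positive direction vs DMSO.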
# [10] = molecular target: human Retinoic Acid Receptor gamma (RARg), RARG (gene 5916) (UniProt P13631); test: ATG_RARg_TRANS: Attagene TRANS-FACTORIAL HepG2 Assay for human Retinoic Acid Receptor gamma (RARg) (AID 2283009; active means hit-call score of the fitted dose curve at least 0.9, where 1 is the maximum)
# In short: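 HepG2 transiently transfected with GAL4-UAS reporter units and chimeric NR-Gal4 constructs; 24 h compound exposure. Reporter mRNA quantified by RT-PCR, FAM labeling, HpaI digestion and capillary electrophoresis; gain-of-signal versus DMSO.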
# [11] = molecular target: human Peroxisome Proliferator-activated Receptor delta (PPARd), PPARD (gene 5467) (UniProt Q03181); test: ATG_PPARd_TRANS: Attagene TRANS-FACTORIAL HepG2 Assay for human Peroxisome Proliferator-activated Receptor delta (PPARd) (AID 2283002; active means hit-call score of the fitted dose curve at least 0.9, where 1 is the maximum)
# human Peroxisome Proliferator-activated Receptor delta (PPARd), PPARD (gene 5467), sequence (Q03181 whole entry, looked up, the tested form may be a part): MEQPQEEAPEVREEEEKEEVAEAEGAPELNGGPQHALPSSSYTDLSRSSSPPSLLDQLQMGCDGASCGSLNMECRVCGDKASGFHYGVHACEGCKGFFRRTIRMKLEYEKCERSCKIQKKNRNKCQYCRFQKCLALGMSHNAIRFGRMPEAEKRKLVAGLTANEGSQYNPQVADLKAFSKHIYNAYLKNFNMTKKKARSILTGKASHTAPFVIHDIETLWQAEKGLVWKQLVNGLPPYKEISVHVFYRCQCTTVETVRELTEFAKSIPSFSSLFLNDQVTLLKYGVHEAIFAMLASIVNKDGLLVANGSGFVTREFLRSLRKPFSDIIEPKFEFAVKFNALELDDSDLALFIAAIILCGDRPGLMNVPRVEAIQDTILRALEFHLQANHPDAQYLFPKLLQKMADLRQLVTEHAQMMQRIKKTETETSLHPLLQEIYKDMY
# In short: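 Transient HepG2 transfection (multiple GAL4-UAS RTUs, chimeric receptor-Gal4); 24 h dosing; total RNA → oligo(dT) RT → PCR → 6-FAM primer extension → HpaI cut → CE. Positive direction vs DMSO.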
# [12] = molecular target: Nuclear receptor subfamily 1 group I member 2 (Homo sapiens) (UniProt O75469); test: ATG_PXR_TRANS: Attagene TRANS-FACTORIAL HepG2 Assay for human Pregnane X Receptor (PXR) (AID 2283008; active means hit-call score of the fitted dose curve at least 0.9, where 1 is the maximum)
# Nuclear receptor subfamily 1 group I member 2 (Homo sapiens), sequence (O75469 whole entry, looked up, the tested form may be a part): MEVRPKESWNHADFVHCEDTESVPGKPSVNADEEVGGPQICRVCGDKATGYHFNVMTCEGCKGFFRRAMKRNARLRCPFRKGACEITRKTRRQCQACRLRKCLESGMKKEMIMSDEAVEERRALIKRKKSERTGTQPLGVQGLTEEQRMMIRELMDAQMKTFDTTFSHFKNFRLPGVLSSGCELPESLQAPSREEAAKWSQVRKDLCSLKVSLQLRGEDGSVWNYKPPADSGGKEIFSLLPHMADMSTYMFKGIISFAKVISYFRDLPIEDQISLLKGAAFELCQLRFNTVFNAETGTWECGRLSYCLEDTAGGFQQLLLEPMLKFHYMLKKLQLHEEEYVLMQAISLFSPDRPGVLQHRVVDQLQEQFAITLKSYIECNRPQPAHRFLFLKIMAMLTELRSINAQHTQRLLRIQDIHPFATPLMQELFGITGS
# In short: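 HepG2 cells transiently transfected with multiple reporter units, here a PXR-GAL4 chimera driving a GAL4-UAS reporter; 24 h compound exposure. Reporter mRNA measured by RT-PCR, FAM labelling and capillary electrophoresis; gain of signal fitted against DMSO baseline.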
# [13] = molecular target: human RAR-related Orphan Receptor beta (RORb), RORB (gene 6096) (UniProt Q92753); test: ATG_RORb_TRANS: Attagene TRANS-FACTORIAL HepG2 Assay for human RAR-related Orphan Receptor beta (RORb) (AID 2283010; active means hit-call score of the fitted dose curve at least 0.9, where 1 is the maximum)
# human RAR-related Orphan Receptor beta (RORb), RORB (gene 6096), sequence (Q92753 whole entry, looked up, the tested form may be a part): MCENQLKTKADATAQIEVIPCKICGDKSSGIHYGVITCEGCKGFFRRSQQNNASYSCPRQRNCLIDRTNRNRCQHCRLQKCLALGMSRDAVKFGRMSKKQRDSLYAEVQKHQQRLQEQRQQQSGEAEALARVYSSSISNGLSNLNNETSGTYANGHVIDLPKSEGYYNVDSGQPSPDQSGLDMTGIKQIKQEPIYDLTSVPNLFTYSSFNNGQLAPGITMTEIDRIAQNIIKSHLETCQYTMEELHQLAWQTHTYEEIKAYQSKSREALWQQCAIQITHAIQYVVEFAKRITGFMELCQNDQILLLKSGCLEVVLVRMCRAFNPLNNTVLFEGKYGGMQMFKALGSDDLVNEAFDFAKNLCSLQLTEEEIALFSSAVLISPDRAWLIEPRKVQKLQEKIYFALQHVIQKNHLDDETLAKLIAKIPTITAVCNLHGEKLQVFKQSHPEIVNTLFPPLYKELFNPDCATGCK
# In short: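 HepG2 cells transiently transfected with GAL4-UAS reporter units expressing chimeric NR-Gal4 protein; reporter mRNA measured 24 h after dosing by RT-PCR, 6-FAM labelling and capillary electrophoresis. Gain-of-signal fitted relative to DMSO baseline.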
# [14] = molecular target: human RAR-related Orphan Receptor gamma (RORg), RORC (gene 6097) (UniProt P51449); test: ATG_RORg_TRANS: Attagene TRANS-FACTORIAL HepG2 Assay for human RAR-related Orphan Receptor gamma (RORg) (AID 2283011; active means hit-call score of the fitted dose curve at least 0.9, where 1 is the maximum)
# human RAR-related Orphan Receptor gamma (RORg), RORC (gene 6097), sequence (P51449 whole entry, looked up, the tested form may be a part): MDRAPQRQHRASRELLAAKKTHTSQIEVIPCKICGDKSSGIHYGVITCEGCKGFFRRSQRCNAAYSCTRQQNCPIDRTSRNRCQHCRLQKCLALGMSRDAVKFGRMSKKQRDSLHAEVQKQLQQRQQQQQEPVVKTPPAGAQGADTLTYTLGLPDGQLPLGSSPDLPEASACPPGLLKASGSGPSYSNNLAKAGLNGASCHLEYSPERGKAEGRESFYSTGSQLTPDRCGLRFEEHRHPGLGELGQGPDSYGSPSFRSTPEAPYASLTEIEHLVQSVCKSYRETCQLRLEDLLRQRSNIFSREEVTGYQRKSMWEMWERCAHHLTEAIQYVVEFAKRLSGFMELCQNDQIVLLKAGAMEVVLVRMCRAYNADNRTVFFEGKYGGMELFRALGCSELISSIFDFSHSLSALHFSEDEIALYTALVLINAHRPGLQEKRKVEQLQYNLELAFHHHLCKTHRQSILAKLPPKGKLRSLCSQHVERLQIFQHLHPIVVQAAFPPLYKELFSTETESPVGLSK
# In short: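 Chimeric RORg-Gal4 transactivation in transfected HepG2; 24 h exposure; RT-PCR/capillary electrophoresis readout of reporter mRNA, DMSO baseline.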
# [15] = BSK_3C_TissueFactor: BioMAP Diversity Plus: 3C Assay for Tissue Factor Biomarker Activity (AID 2282997); details: BioMAP 3C HUVEC, tissue factor biomarker readout; actives raise or lower the signal
# In short: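 Endothelial monolayers (human umbilical vein, primary) are dosed, incubated 24 h, and assayed for Tissue Factor by ELISA; DMSO serves as negative control for bidirectional fitting.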
# [16] = BSK_3C_uPAR: BioMAP Diversity Plus: 3C Assay for Urokinase-type plasminogen activator receptor (uPAR) Biomarker Activity (AID 2282998); details: BioMAP 3C HUVEC, uPAR biomarker ELISA; actives raise or lower the signal
# In short: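 Values derive from bidirectional curve fitting relative to DMSO, which served as baseline of activity. uPAR was measured by ELISA in human umbilical vein endothelial primary cultures 24 h after compound addition.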
# [17] = BSK_3C_VCAM1: BioMAP Diversity Plus: 3C Assay for Vascular cell adhesion molecule 1 (VCAM1) Biomarker Activity (AID 2282999); details: BioMAP 3C HUVEC, VCAM1 ELISA, cytokine-stimulated; actives raise or lower the signal
# In short: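 Endothelial cells from human umbilical vein are treated with test chemical. At 24 h, VCAM-1 is measured by ELISA, and responses in either direction are fitted relative to DMSO.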
# [18] = BSK_4H_Eotaxin3: BioMAP Diversity Plus: 4H Assay for Eotaxin 3 Biomarker Activity (AID 2283000); details: primary human endothelial cells (HUVEC); actives raise or lower the signal;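 on outcome: CCL26 protein level quantified by ELISA in parallel with SRB cytotoxicity check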
# In short: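 ELISA quantitation of CCL26 (Eotaxin-3) protein from chemically dosed human vascular endothelial cells at 24 h; increases and decreases both scored relative to DMSO-treated baseline.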
# [19] = read-out: Intercellular Adhesion Molecule 1 (ICAM1), ICAM1 (gene 3383); test: BSK_3C_ICAM1: BioMAP Diversity Plus: 3C Assay for Intercellular Adhesion Molecule 1 (ICAM1) Biomarker Activity (AID 2283003); details: primary human endothelial cells (HUVEC); actives raise or lower the signal
# In short: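 HUVEC primary cells stimulated under 3C conditions; ICAM1 measured by ELISA 24 h after compound dosing. Curves fitted bidirectionally against the DMSO baseline. Overt cytotoxicity checked by SRB staining of parallel cultures.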
# [20] = BSK_3C_Proliferation: Cell Proliferation Assessment in the BioMAP Diversity Plus: 3C Assay (AID 2283006); details: primary human endothelial cells (HUVEC);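 on AC50: potency may reflect either rise or fall in cell number versus DMSO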
# In short: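 Subconfluent HUVEC (3C system) cultured with chemical; relative cell number read at 48 h by sulforhodamine B total-protein staining (0.1% SRB after 10% TCA fixation, 560 nm). Bidirectional fit relative to DMSO.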
structure (smiles),measurement,setting,value
O=CCCl,AC50,[1],24.5 µM (active)
same,AC50,[2],32.7 µM (active)
same,AC50,[3],23.6 µM (active)
same,AC50,[4],26 µM (active)
same,outcome,[5],inactive
same,outcome,[6],inactive
same,outcome,[7],inactive
same,outcome,[8],inactive
same,outcome,[9],inactive
same,outcome,[10],inactive
Clc1cc(C(Cl)(Cl)Cl)cnc1Cl,AC50,[1],55.5 µM (active)
same,AC50,[2],8.56 µM (active)
same,outcome,[3],inactive
same,AC50,[4],15.6 µM (active)
same,AC50,[5],14.7 µM (active)
same,outcome,[6],inactive
same,outcome,[11],inactive
same,outcome,[7],inactive
same,outcome,[9],inactive
same,outcome,[12],inactive
same,outcome,[13],inactive
BrCCCCBr,outcome,[1],inactive
same,outcome,[2],inactive
same,outcome,[3],inactive
same,outcome,[4],inactive
same,outcome,[5],inactive
same,outcome,[6],inactive
same,outcome,[7],inactive
same,outcome,[9],inactive
same,outcome,[14],inactive
Oc1cccc(-c2ccccc2)c1,outcome,[1],inactive
same,outcome,[2],inactive
same,AC50,[3],100 µM (active)
same,outcome,[4],inactive
same,outcome,[5],inactive
same,outcome,[15],inactive
same,AC50,[16],20 µM (active)
same,AC50,[17],37.1 µM (active)
same,AC50,[18],20 µM (active)
same,outcome,[6],inactive
same,outcome,[11],inactive
same,outcome,[19],inactive
same,outcome,[7],inactive
same,AC50,[20],27.2 µM (active)
same,AC50,[9],34.6 µM (active)
same,AC50,[12],26.1 µM (active)
same,outcome,[14],inactive
N#CCC#N,outcome,[1],inactive
same,outcome,[2],inactive
same,outcome,[3],inactive
same,outcome,[4],inactive
same,outcome,[5],inactive
same,outcome,[6],inactive
same,outcome,[11],inactive
same,outcome,[8],inactive
same,outcome,[9],inactive
same,outcome,[12],inactive
OCCCCO,outcome,[1],inactive
same,outcome,[2],inactive
same,outcome,[3],inactive
same,outcome,[4],inactive
same,outcome,[5],inactive
same,outcome,[15],inactive
same,outcome,[16],inactive
same,outcome,[17],inactive
same,outcome,[18],inactive
same,outcome,[6],inactive
same,outcome,[19],inactive
same,outcome,[20],inactive
same,outcome,[13],inactive
same,outcome,[14],inactive
Nc1cccnc1,outcome,[1],inactive
same,outcome,[2],inactive
same,outcome,[3],inactive
same,outcome,[4],inactive
same,outcome,[5],inactive
same,outcome,[6],inactive
same,outcome,[11],inactive
same,outcome,[9],inactive
same,outcome,[12],inactive
CN(CCCC(O)c1cccnc1)N=O (stereo unspecified),outcome,[1],inactive
same,outcome,[2],inactive
same,outcome,[3],inactive
same,outcome,[4],inactive
same,outcome,[5],inactive
same,outcome,[6],inactive
same,outcome,[7],inactive
same,outcome,[8],inactive
same,outcome,[9],inactive
same,outcome,[12],inactive
same,outcome,[13],inactive
same,outcome,[14],inactive
O=S(=O)(c1ccc(Cl)cc1)c1cc(Cl)c(Cl)cc1Cl,outcome,[1],inactive
same,outcome,[2],inactive
same,AC50,[3],10.4 µM (active)
same,outcome,[4],inactive
same,outcome,[5],inactive
same,AC50,[16],6.4 µM (active)
same,outcome,[17],inactive
same,outcome,[18],inactive
same,outcome,[11],inactive
same,outcome,[19],inactive
same,AC50,[20],5.2 µM (active)
same,AC50,[9],7.66 µM (active)
same,AC50,[12],1.25 µM (active)
C=CC(=O)OCC(COC(=O)C=C)(COC(=O)C=C)COC(=O)C=C,outcome,[1],inactive
same,AC50,[2],1.96 µM (active)
same,outcome,[3],inactive
same,AC50,[4],8.16 µM (active)
same,AC50,[5],8.93 µM (active)
same,AC50,[6],100 µM (active)
same,outcome,[11],inactive
same,AC50,[9],100 µM (active)
same,outcome,[10],inactive
same,outcome,[13],inactive
same,outcome,[14],inactive
